This is part of a sample that, as a whole, favours compounds with a hit. Of some 83,000 tested, about 20% had one in any assay.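 Cells were grown in 96-well plates and exposed to the test compound at a single concentration for 48 hours; results are reported as percent growth, with values below 10 considered active.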 Active and inactive are the calls of the source.
Legend:
Assay in all cases: NCI-60 one-dose screen, 48 h (100 = growth as untreated, 0 = no growth, -100 = all killed)
Conditions in all cases: 10 µM unless noted
[1] = system: SR leukemia
[2] = system: RPMI-8226 leukemia
[3] = system: OVCAR-8 ovarian
[4] = system: OVCAR-5 ovarian
[5] = system: OVCAR-4 ovarian
[6] = system: SK-OV-3 ovarian
[7] = system: IGROV1 ovarian
[8] = system: OVCAR-3 ovarian
[9] = system: T-47D breast
[10] = system: BT-549 breast
[11] = system: MDA-MB-435 melanoma
[12] = system: SW-620 colon
[13] = system: MCF7 breast
[14] = system: HCT-116 colon
[15] = system: HCC-2998 colon
[16] = system: KM12 colon
[17] = system: HS 578T breast
[18] = system: NCI/ADR-RES ovarian

Measured: growth

CCOC(=O)[C@@H](C)C[C@H](Cc1ccccc1)NC(=O)c1csc([C@@H](C[C@H](C(C)C)N(C)C(=O)[C@@H](NC(=O)[C@H]2C[C@H](O[Si](C)(C)C(C)(C)C)CCN2C)C(C)C)OC(C)=O)n1
inactive: [5] 17.3% [9.25 µM] | [7] 15.7% [9.25 µM] | [9] 37% [9.25 µM] | [12] 11.8% [9.25 µM] | [13] 13% [9.25 µM]
active: [1] -13.9% [9.25 µM] | [2] -32.7% [9.25 µM] | [3] -2.84% [9.25 µM] | [4] 9.08% [9.25 µM] | [6] -2.86% [9.25 µM] | [8] 1.08% [9.25 µM] | [10] -29.6% [9.25 µM] | [11] -57.5% [9.25 µM] | [14] -25.9% [9.25 µM] | [15] -1.53% [9.25 µM] | [16] 2.03% [9.25 µM]

COc1cc(/C=N/NC(=O)c2cnn3c2NC(c2ccccc2)C3)ccc1Oc1ccccc1 (stereo unspecified)
inactive: [1] 18% | [2] 56.1% | [3] 30.7% | [4] 59.6% | [5] 31.7% | [6] 27.6% | [7] 33.8% | [17] 37.8% | [18] 41.3% | [9] 28.6% | [12] 24.9% | [15] 57.3% | [16] 16.6%
active: [10] 6.76% | [11] -22.9% | [13] 9.6% | [14] 1.82%

COc1cc(OC)cc(C(=O)C[n+]2cccc3cc[nH]c32)c1
inactive: [1] 116% | [2] 106% | [3] 103% | [4] 98.9% | [5] 99.3% | [6] 104% | [7] 94.2% | [17] 101% | [18] 101% | [9] 100% | [10] 102% | [11] 99% | [12] 99.8% | [13] 94.2% | [14] 97.6% | [15] 107% | [16] 101%

COc1ccc(OC)c(CCn2cncc2-c2c[nH]c3ccccc23)c1
inactive: [1] 60.1% | [2] 45.6% | [3] 89.4% | [4] 94.4% | [5] 44.6% | [6] 72.9% | [7] 44% | [8] 57% | [18] 71.1% | [9] 45.8% | [10] 83.8% | [11] 58.9% | [13] 71% | [14] 77.7% | [15] 91.8% | [16] 89.1%

CNC(=O)c1cccc(Cn2nc(C)c(NC(=O)c3ccc(COc4ccc(C(F)(F)F)cc4C)cc3)c2C)c1
active: [9] 6.16%
inactive: [1] 23.3% | [2] 27.3% | [3] 33.9% | [4] 100% | [5] 29.6% | [6] 70.9% | [7] 63.8% | [8] 34% | [18] 35.4% | [10] 19.7% | [11] 36.2% | [12] 77.3% | [13] 21.7% | [14] 29.2% | [15] 68.5% | [16] 61.7%

COC(=O)/C=C1\S/C(=N\NC(=O)c2cc3ccc2/C=C\c2ccc(cc2)/C=C\3)N(c2ccccc2)C1=O
active: [1] -15.6% | [2] -20.9% | [7] 5.97% | [8] -6.25% | [9] -38.2% | [12] 7.39% | [14] 4.05% | [15] 3.64% | [16] 8.49%
inactive: [3] 40.7% | [4] 48.2% | [5] 29.4% | [6] 135% | [18] 31.4% | [10] 35.5% | [11] 89.6% | [13] 23.2%

O=C1Nc2cc(-c3cccc(O)c3)ccc2/C1=C/c1ccc[nH]1
inactive: [3] 26.6% | [4] 19.4% | [5] 25.4% | [18] 23.8% | [12] 18.9% | [13] 10.5% | [14] 11.6% | [15] 14.8%
active: [1] 4.14% | [2] -15% | [6] 3.46% | [7] 8.78% | [8] -1.19% | [9] -0.905% | [10] 0.113% | [11] 5.05% | [16] 0.211%

CC1(C)NCCC[C@]2(C)[C@H]3CC(=O)[C@H]4[C@@H]5C[C@](C)(CO)CC[C@]5(C)CC[C@@]4(C)[C@]3(C)CC[C@@H]12
inactive: [1] 82% | [2] 95% | [3] 114% | [4] 98.3% | [5] 92% | [6] 110% | [7] 98.1% | [8] 89.8% | [18] 105% | [9] 87.5% | [10] 103% | [11] 92.2% | [12] 98.6% | [13] 87.3% | [14] 84.1% | [15] 100% | [16] 95.4%

COc1ccc(C/C(=C(\C)c2ccc(OCCN3CCCC3)cc2)c2ccc(OCCN3CCCC3)cc2)cc1
active: [1] -32.6% | [2] -20.6% | [11] -77.2% | [12] -35.4% | [13] -7%
inactive: [3] 64.9% | [4] 77.8% | [5] 81.5% | [6] 90.8% | [7] 64.1% | [8] 29% | [18] 78.3% | [9] 77.6% | [10] 85% | [14] 24.9% | [15] 68.9% | [16] 47.9%

C=C1C(=O)O[C@H]2[C@H]1CC/C(CNC(=O)/C=C/c1ccccc1)=C\CC[C@@]1(C)O[C@@H]21
active: [1] 6.13% | [2] -10.5% | [3] 5.85% | [4] -21.6% | [7] -16.9% | [9] -12.1% | [10] -56.8% | [11] -8.54% | [12] -68.4% | [13] -22.2% | [14] -58.9% | [15] -7.49%
inactive: [5] 38.5% | [6] 109% | [17] 28.6% | [18] 69.1% | [16] 76.5%

O=C(CCN1CCCC1)Nc1ccc2c(Nc3ccc(Br)cc3)c3ccccc3nc2c1
active: [1] -22.6% | [2] -34.9% | [3] 5.94% | [5] -20.2% | [7] -21.1% | [8] -65.1% | [11] -88% | [12] -64.8% | [13] -66.8% | [14] -57.6% | [15] -73.4% | [16] -59.2%
inactive: [4] 41.9% | [6] 57.5% | [18] 20.3% | [9] 13.6% | [10] 47.9%

O=[N+]([O-])CC(c1ccccc1F)c1c[nH]c2ccccc12 (stereo unspecified)
inactive: [1] 30.2% | [2] 76% | [3] 78% | [4] 96% | [5] 97.3% | [6] 119% | [7] 68.6% | [8] 77.9% | [18] 48.2% | [9] 59.4% | [10] 73.8% | [12] 39% | [13] 54.3% | [14] 65.2% | [15] 80.6% | [16] 59.5%
active: [11] 3.66%

COc1ccccc1/C=C1\Oc2cc(OCCN3CCCC3)ccc2C1=O
inactive: [2] 82.2% | [3] 91.8% | [4] 86.2% | [5] 93.9% | [6] 98.2% | [7] 97.3% | [8] 96.2% | [18] 90.9% | [9] 90.1% | [10] 84.2% | [11] 94% | [12] 74% | [13] 68.1% | [14] 47.1% | [15] 75.8% | [16] 88.8%
active: [1] -8.89%

CC(C)(C)c1cc(C=O)cc(C(C)(C)C)c1O
inactive: [1] 101% | [2] 72.7% | [3] 94.1% | [4] 108% | [5] 98.7% | [6] 110% | [7] 106% | [8] 101% | [18] 98.8% | [9] 110% | [10] 92.5% | [11] 111% | [12] 97.7% | [14] 92.9% | [15] 93.6% | [16] 99.6%

O=C(CNCCN1CCOCC1)N1c2cccc3cccc(c23)N(C(=O)CNCCN2CCOCC2)C1c1cn(-c2ccccc2)nc1-c1cccc([N+](=O)[O-])c1
inactive: [2] 44.8% | [3] 88.3% | [4] 107% | [5] 90.7% | [6] 109% | [7] 74.3% | [8] 93.6% | [18] 87.7% | [9] 77.6% | [10] 89.7% | [11] 80.1% | [12] 83.2% | [13] 36.9% | [14] 50.7% | [15] 35.4% | [16] 98.8%
active: [1] -19.4%

COc1ccc(C(=O)c2cc(C)c(OC)c(C)c2)c(OC)c1N(C(=O)CCl)C(=O)CCl
active: [6] 2.36% | [8] -6.63% | [18] -37.1% | [10] 3.05% | [11] -46.8% | [14] -0.69% | [16] 6.61%
inactive: [1] 21% | [2] 17.7% | [3] 10.3% | [4] 29.2% | [5] 44.9% | [7] 13.8% | [9] 51.2% | [12] 20.3% | [13] 14% | [15] 13.5%

C=C1C(=O)O[C@H]2[C@H]1CC/C(COC(=O)NCc1c[nH]c3ccc(Cl)cc13)=C\CC[C@@]1(C)O[C@@H]21
active: [1] 7.4% | [2] -35.5% | [3] -59.2% | [4] -27.7% | [5] -54.7% | [7] -65.8% | [9] -76.2% | [10] -65.6% | [11] -88.4% | [12] -74.3% | [14] -90.1%
inactive: [6] 90.5% | [17] 25.3% | [18] 48.1% | [13] 17.2% | [15] 70.4% | [16] 13.8%

From PubChem BioAssay (NCI)
